Only a selection was taken, and hits are over-represented in it overall.
BLM inh-1: qHTS Assay for Inhibitors of Bloom's syndrome helicase (BLM); hit rate 0.2% among 350,000; recombinant BLM DNA unwinding, fluorescence dequenching; Potency, µM (series often up to 56.1 µM), for the others: at the highest dose activity change, negative = inhibition, actives largely listed as inhibitors; RecQ-like DNA helicase BLM (Homo sapiens), P54132;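 also: plate controls were vehicle for no effect and no enzyme for full effect; nearly all actives have a fitted effect of over 35% in size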
APE1 inh-1: qHTS Assay for Inhibitors of the Human Apurinic/apyrimidinic Endonuclease 1 (APE1); hit rate 0.35% among 350,000; DNA repair nuclease/redox regulator APEX1 (Homo sapiens), P27695; Potency, µM (doses to about 65.8 µM), without a hit: at the highest dose activity change, negative = inhibition, usual class: inhibitors; recombinant APE1, TAMRA/BHQ-2 abasic DNA cleavage fluorescence;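 also: plate controls were vehicle for no effect and reference inhibitor for full effect; nearly all actives have a fitted effect of over 55% in size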
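Quantitative HTS: incision of a TAMRA/BHQ-2 double-stranded substrate bearing a tetrahydrofuran abasic site by 0.75 nM APE1 raises fluorescence. Substrate 50 nM final, added after 15 min compound preincubation at room temperature; progress as third-minus-first kinetic read difference.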
RECQ1 inh-1: qHTS Assay for Inhibitors of RecQ-Like Dna Helicase 1 (RECQ1); ATP-dependent DNA helicase Q1 (Homo sapiens), P46063; RECQ1 DNA unwinding, red fluorescence kinetic read; Potency, µM (series often up to 57.3 µM), for inactives: at the top dose activity, negative = inhibition, hits mostly inhibitors; hit rate 0.54% among 240,000; AID 2549, 2010;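 also: plate controls were vehicle for no effect and no enzyme for full effect; nearly all actives have a fitted effect of over 30% in size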
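RECQ1T1 50 nM; forked duplex (20 bp + 30-nt ss tails) 200 nM, ATP 2 mM final; pH 8.0, 2 mM MgCl2, 2.5 ug/ml poly(dI-dC); 15 min compound preincubation; discontinuous kinetic read over 2 h at RT.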
TDP1 block: qHTS Assay for Inhibitors of Tyrosyl-DNA Phosphodiesterase (TDP1). recombinant TDP1, AlphaScreen DNA substrate cleavage. Potency, µM (highest dose often 130 µM), for the others: top-dose activity change, negative = inhibition, hits mostly inhibitors. hit rate 0.28% among 350,000. AID 485290, 2010; also: nearly all actives have a fitted effect of over 40% in size
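Enzyme-compound mixtures sat 15 min at room temperature, followed by a 5 min reaction with 15 nM final substrate and 10 min with AlphaScreen beads. Recombinant human Tdp1 was used at 1 nM final.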
L3MBTL1 block: qHTS Assay for the Inhibitors of L3MBTL1. hit rate 0.66% among 230,000. AlphaScreen L3MBTL1–H3K9me1 peptide binding. Potency, µM (doses to about 57.1 µM), for the others: at the top dose activity, negative = inhibition, hits mostly inhibitors. AID 485360, 2010. Lethal(3)malignant brain tumor-like protein 1 (Homo sapiens), Q9Y468; also: nearly all actives have a fitted effect of over 60% in size
Target sequence (Q9Y468 whole entry, looked up): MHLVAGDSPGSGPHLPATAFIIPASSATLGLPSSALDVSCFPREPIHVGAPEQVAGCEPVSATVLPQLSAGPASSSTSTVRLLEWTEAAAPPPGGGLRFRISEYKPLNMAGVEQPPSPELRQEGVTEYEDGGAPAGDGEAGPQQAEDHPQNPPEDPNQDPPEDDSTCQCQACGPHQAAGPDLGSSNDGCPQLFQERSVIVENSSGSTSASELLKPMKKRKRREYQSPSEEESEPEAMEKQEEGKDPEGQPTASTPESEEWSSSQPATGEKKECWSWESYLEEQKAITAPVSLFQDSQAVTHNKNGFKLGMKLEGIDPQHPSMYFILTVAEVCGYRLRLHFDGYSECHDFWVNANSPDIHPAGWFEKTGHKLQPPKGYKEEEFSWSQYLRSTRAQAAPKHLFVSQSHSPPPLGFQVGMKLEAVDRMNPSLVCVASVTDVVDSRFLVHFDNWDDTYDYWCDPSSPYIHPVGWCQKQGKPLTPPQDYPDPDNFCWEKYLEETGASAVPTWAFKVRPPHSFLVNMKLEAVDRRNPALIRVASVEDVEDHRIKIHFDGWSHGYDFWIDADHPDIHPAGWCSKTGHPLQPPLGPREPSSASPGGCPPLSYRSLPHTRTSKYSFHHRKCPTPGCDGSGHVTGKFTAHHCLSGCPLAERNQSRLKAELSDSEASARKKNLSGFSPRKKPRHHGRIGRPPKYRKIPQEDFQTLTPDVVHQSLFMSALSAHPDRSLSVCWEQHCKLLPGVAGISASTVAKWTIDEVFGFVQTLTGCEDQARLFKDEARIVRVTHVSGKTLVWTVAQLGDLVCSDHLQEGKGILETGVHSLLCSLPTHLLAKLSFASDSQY
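AlphaScreen assay: L3MBTL1 (50 nM final) was preincubated 30 min at room temperature with biotinylated H3(1-15)K9me1 peptide (75 nM final), then 30 min with library compounds; streptavidin donor and nickel chelate acceptor beads (10 ug/mL final) added, 30 min dark.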
JMJD2E inh: qHTS Assay for Inhibitors of Human Jumonji Domain Containing 2E (JMJD2E); Potency, µM (top dose mostly 57.1 µM), for inactives: top-dose activity change, negative = inhibition, hits mostly inhibitors; JMJD2E catalytic domain, FDH-coupled NADH fluorescence (FDH is formaldehyde dehydrogenase); hit rate 1.6% among 230,000; Lysine-specific demethylase 4E (Homo sapiens), B2RXH2; active = well fitted inhibition curve with a large enough effect, not every such curve was filed as active; inconclusive = small, poorly fitted or top-dose-only effect, or another doubt; inactive = no such curve, though single readings can be large or run the other way;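 also: 0% = wells with enzyme and -100% = buffer wells without enzyme; nearly all actives have a fitted effect of over 50% in size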
DNA dye displace: Counterscreen for APE1 Inhibitors: Fluorescent Dye Displacement Assay; shares compounds with APE1 inh-1; hit rate 7% among 480; AID 2564, 2010; Potency, µM (highest dose often 28.5 µM), for the others: top-dose activity change, negative = inhibition, most hits filed as inhibitors; DNA fluorescent dye displacement counterscreen, fluorescence;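 also: loss of thiazole orange fluorescence as the dye is displaced from duplex DNA; 0% = ThO with dsDNA and no compound and -100% = ThO without dsDNA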
Endo IV inh: Counterscreen for APE1 Inhibitors: qHTS Assay for Inhibitors of Endonuclease IV | shares compounds with APE1 inh-1 | E. coli Endo IV, fluorogenic AP-site DNA cleavage | Potency, µM (doses to about 27.1 µM), without a hit: at the highest dose activity change, negative = inhibition, most hits filed as inhibitors | hit rate 4% among 560;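 also: plate controls were uninhibited enzyme wells for no effect and no enzyme buffer wells for full effect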
APE1 inh-2: Confirmation qHTS Assay for Inhibitors of the Human Apurinic/apyrimidinic Endonuclease 1 (APE1); AID 2572, 2010; Potency, µM (highest dose often 57.1 µM), without a hit: at the top dose activity change, negative = inhibition, hits mostly inhibitors; shares compounds with APE1 inh-1; purified APE1, fluorogenic abasic-site DNA cleavage; hit rate 44% among 750; also: nearly all actives have a fitted effect of over 30% in size
APE1 FP: qHTS FP-Based Assay for Inhibitors of the Human Apurinic/apyrimidinic Endonuclease 1 (APE1); shares compounds with APE1 inh-1; APE1 binding to TAMRA-labelled double-stranded DNA, fluorescence polarization displacement; Potency, µM (titrated, usually from 28.5 µM), inactives show at the top dose activity, negative = inhibition, actives largely listed as inhibitors; hit rate 7% among 480; AID 2573, 2010
BLM inh-2: qHTS Confirmation Assay for Inhibitors of Bloom's syndrome helicase (BLM) | shares compounds with BLM inh-1 | BLM DNA unwinding, fluorescence quenching, biochemical | Potency, µM, without a hit: max response, negative = inhibition, usual class: inhibitors | hit rate 40% among 220 | AID 2585, 2010;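 also: strand separation dequenches TAMRA so unwinding raises red fluorescence; series mostly up to about 69 µM; nearly all actives have a fitted effect of over 45% in size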
RECQ1 inh conf: Confirmation qHTS Assay for Inhibitors of RecQ-Like Dna Helicase 1 (RECQ1) | shares compounds with RECQ1 inh-1 | RECQ1 helicase DNA unwinding, fluorescence | Potency, µM (top dose mostly 229 µM), without a hit: at the top dose activity change, negative = inhibition, actives largely listed as inhibitors | hit rate 28% among 610 | AID 2708, 2010; also: nearly all actives have a fitted effect of over 45% in size
ADP FP counter: Counterscreen for RECQ1 Inhibitors: ADP Fluorescence Polarization Displacement Assay; shares compounds with RECQ1 inh-1; ADP fluorescence polarization displacement counterscreen; Potency, µM (doses to about 228 µM), inactives show top-dose activity change, negative = inhibition, actives largely listed as inhibitors; hit rate 27% among 530; also: nearly all actives have a fitted effect of over 45% in size
RECQ1 inh-2: Confirmation qHTS Assay for Inhibitors of RecQ-Like Dna Helicase 1 (RECQ1) - Round 2 Cherry Picks. Potency, µM (series often up to 119 µM), without a hit: top-dose activity, negative = inhibition, hits mostly inhibitors. shares compounds with RECQ1 inh-1. hit rate 15% among 1,100. recombinant RECQ1 DNA unwinding, red fluorescence; also: nearly all actives have a fitted effect of over 50% in size
* hit, by the source's call; i = inactive; ? = inconclusive; . = not tested or not shown; [ ] = dose if it differs, or a comment. Unless noted, calls follow the shape of the dose curve; as a rule, active = well fitted curve in the direction sought with a large enough effect; inconclusive = small, poorly fitted or top-dose-only effect, or another doubt; inactive = no such curve, though single readings can be large; an effect the other way counts as inactive or inconclusive. Unless noted, % is scaled to controls: 0 for no effect and ±100 for the full control effect; potency is read from the fitted curve at half-maximal effect.

SMILES	BLM inh-1	APE1 inh-1	RECQ1 inh-1	TDP1 block	L3MBTL1 block	JMJD2E inh	DNA dye displace	Endo IV inh	APE1 inh-2	APE1 FP	RECQ1 inh conf	ADP FP counter	RECQ1 inh-2	others
Nc1ccc2c(c1Cl)C(=O)c1ccc(N)c(Cl)c1C2=O	14µM*	8.9µM*	?	3.5µM*	?	-28%	6.3µM*	?	14µM*	?	.	.	?
CC(=O)Nc1ccc(NC(=O)c2cc(S(=O)(=O)N3CCCCC3)ccc2C)cc1	.	2%	.	2%	5%	.	.	.	.	.	.	.	.
O=C1SC(SCc2ccccc2)=N/C1=C\c1ccco1	-5%	?	?	-7%	.	-10%	?	-10%	?	5%	.	.	?
Cc1ccc2nc(/C(C#N)=C/c3ccc(-c4cccc([N+](=O)[O-])c4)o3)[nH]c2c1	22µM*	5%	-9%	3%	-8%	-1%	.	.	.	.	.	.	.	BLM inh-2=13µM*
CC1(C)CCCN(C(=O)c2coc(=O)c(Br)c2)C1	30%	4µM*	11µM*	6.3µM*	6.3µM*	?	.	.	1.3µM*	.	20µM*	-6%[91.9 µM]	.
O=C(O)CCCC(=O)N1CCc2cc(S(=O)(=O)N3CCc4ccccc43)ccc21	1%	-1%	-2%	4%	.	-5%	.	.	.	.	12%	8%	.
C=Cc1c(C)/c2[n-]/c1=C\c1[n-]c(c(CC)c1C)/C=c1\[n-]c3c(c1C)C(=O)C(C(=O)[O-])C=3c1[n-]c(c(C)c1CCC(=O)[O-])\C=2.[Cu].[Na+].[Na+] (centres undefined)	11µM*	.	1.1µM*	?	.	7.9µM*	.	16µM*	2.8µM*	.	2.8µM*	45µM*	.
O=C1c2ccccc2-c2onc3ccc(NCc4ccco4)c1c23	-22%	?	20µM*	79µM*	-3%	-9%	.	.	14µM*	.	.	.	40µM*
Cc1ccc(CNC(=O)CSc2ccc(-c3ccco3)nn2)cc1	7%	1%	-2%	3%	-3%	?	.	.	.	.	.	.	.
Cc1ccc(/C=C2/C(=O)c3ccc(C(=O)O)cc3C2=O)o1	75%	8.9µM*	7.1µM*	3.5µM*	1.6µM*	-23%	.	.	?	.	24%[114 µM]	45µM*	.
CC1(OC(=O)c2ccco2)C(=O)C=C2C=C(C3CC3)OC=C2C1=O (centres undefined)	-3%	-5%	-6%	5%	.	1%	.	.	.	.	.	.	.
NNC(=O)c1cc(O)c(O)c(O)c1	?	0.89µM*	3.2µM*	.	0.56µM*	?	3%	164%	4µM*	5%	8%[114 µM]	-11%[91.9 µM]	.
O=C(Cn1cnc2sc(-c3ccccc3)cc2c1=O)NCc1ccco1	18µM*	32µM*	20µM*	.	?	?	11%	-11%	8.9µM*	?	40µM*	-22%[91.9 µM]	.	BLM inh-2=?
COc1cc(-c2nn3c(-c4cc(-c5ccccc5)n[nH]4)nnc3s2)cc(OC)c1OC	.	.	.	1%	.	.	.	.	.	.	.	.	.
Cc1ccc(CNS(=O)(=O)c2ccc3c(c2)CCN3C(=O)CCCC(=O)O)cc1	2%	-11%	i	5%	.	-5%	.	.	.	.	14%	-8%	.
CCCN1CNc2c(c(=O)[nH]c(=S)n2CCc2ccc(Cl)cc2)C1	.	.	.	0%	.	.	.	.	.	.	.	.	.
O=C1c2ccccc2C(=O)N1/N=C/c1ccc(O)c(O)c1O	-24%	0.71µM*	6.3µM*	?	.	2.2µM*	-10%	73%	?	4%	?	35µM*	.
N#Cc1nc(COc2ccccc2Cl)oc1N1CCCCCC1	-7%	0%	-1%	5%	-3%	-7%	.	.	.	.	.	.	.

High-throughput results deposited in PubChem BioAssay by National Center for Advancing Translational Sciences (NCATS).
